The structures appear in SMILES notation. Counter-ions that a name gives are not always drawn.

In the assay the test system is Staphylococcus aureus Sa2 (MRSA, cystic fibrosis isolate). Briefly: growth reduction vs untreated control (viable cell count); higher = stronger antibacterial activity; extreme values may be limits of the assay. Conditions: 0.1 mM; 24 h. As for the experimental part: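 Single-dose screen of the MedChem Express Drug Repurposing Library (0.1 mM, 1% DMSO) against planktonic MRSA S. aureus Sa2 (CF isolate) in TSB in 96-well plates, 37 °C aerobic, 24 h. Assays were run in triplicate and repeated twice.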
Molecule `CCOc1cc2ncc(C#N)c(Nc3ccc(F)c(Cl)c3)c2cc1NC(=O)/C=C/CN(C)C` [Pelitinib] showed a growth reduction of 97%.

Take `CCOc1nc2cccc(C(=O)OC(C)OC(=O)OC3CCCCC3)c2n1Cc1ccc(-c2ccccc2-c2nn[nH]n2)cc1` (stereo not drawn) [Candesartan Cilexetil]: the growth reduction stood at 100%.

As to `CC(=O)c1cc2c(o1)C(=O)c1ccccc1C2=O` [Napabucasin], the growth reduction was 100%.

`NC(=O)[C@@H]1CC[C@@H]2CN1C(=O)N2OS(=O)(=O)O` [Avibactam (sodium)]: the growth reduction worked out at 97%.

Molecule `CC(C)(C)C(=O)Oc1ccc(S(=O)(=O)Nc2ccccc2C(=O)NCC(=O)O)cc1` [Sivelestat (sodium)] had a growth reduction of 93%.

The molecule `Cc1cc(Nc2ncnc3ccc(NC4=NC(C)(C)CO4)cc23)ccc1Oc1ccn2ncnc2c1` [Tucatinib] displayed a growth reduction of 92%.

The molecule `Cc1ccc(Sc2ccccc2N2CCNCC2)c(C)c1` [Vortioxetine (hydrobromide)] returned a growth reduction of 100%.

As to `Fc1ccc2c(CCNCc3cccc(OCC(F)(F)C(F)F)c3)c[nH]c2c1` [Idalopirdine Hydrochloride], the growth reduction was 100%.

As to `Cn1cnc([N+](=O)[O-])c1C[N+](C)(C)C/C=C/C(=O)Nc1cc2c(Nc3ccc(Cl)c(Br)c3)ncnc2cn1` [Tarloxotinib (bromide)], the growth reduction came to 100%.

`C/C=C(/C(=C/C)c1ccc(O)cc1)c1ccc(O)cc1` [Dienestrol] returned a growth reduction of 92%.

With `CC(C)(O)c1ccccc1CC[C@@H](SCC1(CC(=O)O)CC1)c1cccc(/C=C/c2ccc3ccc(Cl)cc3n2)c1` [Montelukast (sodium)], the growth reduction is 100%.

Take `C[C@]1(O)C[C@@H](c2nc(-c3ccc4ccc(-c5ccccc5)nc4c3)c3c(N)nccn32)C1` [Linsitinib]: the growth reduction was 100%.

`CC(=O)Oc1ccccc1C(=O)Nc1ncc([N+](=O)[O-])s1` [Nitazoxanide] had a growth reduction of 100%.

In turn, `Cc1nc(C(=O)NCC(=O)O)c(O)c2ccc(Oc3ccccc3)cc12` [Roxadustat] showed a growth reduction of 98%.

`CCCCOc1nc(N)c2c(n1)N(Cc1cccc(CN3CCCC3)c1)CC(=O)N2` [Vesatolimod]: the growth reduction was found to be 98%.

`CCCCCCCCOc1ccccc1C(=O)Nc1ccc(C(=O)OCC[N+](C)(CC)CC)cc1` [Otilonium (bromide)] displayed a growth reduction of 100%.

In turn, `Cc1ccc(-n2[nH]c(C)c(N=Nc3cccc(-c4cccc(C(=O)O)c4)c3O)c2=O)cc1C` [Eltrombopag] had a growth reduction of 100%.

`COC(=O)C1=C(C)NC(C)=C(C(=O)OC(C)C)C1c1cccc2nonc12` (stereo not drawn) [Isradipine] gave a growth reduction of 100%.

`CCc1oc2ccccc2c1C(=O)c1cc(Br)c(O)c(Br)c1` [Benzbromarone]: the growth reduction was determined as 100%.

`Cc1cc(Nc2ncc(Cl)c(Nc3ccccc3S(=O)(=O)C(C)C)n2)c(OC(C)C)cc1C1CCNCC1` [Ceritinib] had a growth reduction of 100%.

On to `C=CC(=O)Nc1cc(Nc2nccc(-c3cn(C)c4ccccc34)n2)c(OC)cc1N(C)CCN(C)C` [Osimertinib mesylate], for which the growth reduction came out at 100%.

For the molecule `Clc1ccc(C(Cn2ccnc2)OCc2ccc(Sc3ccccc3)cc2)c(Cl)c1` (stereo not drawn) [Fenticonazole (Nitrate)], the growth reduction was found to be 100%.

For the molecule `C1=N/C2=N/c3ccc(OCCN4CCCC4)c(c3)COC/C=C/COCc3cccc(c3)C(=C1)N2` [Pacritinib], the growth reduction was found to be 100%.

In turn, `COc1ccc(Cl)c(Nc2nc3ccccc3nc2NS(=O)(=O)c2cccc(NC(=O)C(C)(C)N)c2)c1` [Pilaralisib] registered a growth reduction of 100%.

Molecule `Nc1ccc2cc3ccc(N)cc3nc2c1` [Proflavine (hemisulfate)] showed a growth reduction of 100%.

Molecule `COCc1c(C(C)C)nc(C(C)C)c(/C=C/[C@@H](O)C[C@@H](O)CC(=O)O)c1-c1ccc(F)cc1` [Cerivastatin (sodium)] returned a growth reduction of 99%.

The molecule `Cn1c(O)c(C2=c3ccccc3=NC2=O)c2ccccc21` [Meisoindigo] displayed a growth reduction of 100%.

Molecule `CCCCCCCOc1ccc(CCC(N)(CO)CO)cc1C(F)(F)F` [Amiselimod (hydrochloride)] had a growth reduction of 100%.

In turn, `CN1CC[C@@H](NC(=O)Nc2ccc(C#N)cc2)C[C@@H]1c1nc2ccccc2[nH]1` [Glasdegib] returned a growth reduction of 98%.

As to `c1cn2cc(-c3ccc4cn[nH]c4c3)nc(Nc3ccc(N4CCOCC4)cc3)c2n1` [Entospletinib], the growth reduction was 96%.

Molecule `CCCCCCCCCCCCCCCCOP(=O)([O-])OCC[N+](C)(C)C` [Miltefosine] had a growth reduction of 100%.

`Cc1ccc(C(=O)c2cc(O)c(O)c([N+](=O)[O-])c2)cc1` [Tolcapone]: the growth reduction turned out to be 100%.

`Oc1c(Br)cc(Br)c2cccnc12` [Broxyquinoline]: the growth reduction is 100%.

These data come from the supplement of paper PMC12024424.
